{
  "source": "ChEMBL document CHEMBL3988442",
  "about": "“University of Dundee, Small-Polar-MMV Screening Library” (2021)",
  "note": "About 300 (0.45%) of roughly 67,000 compounds showed an effect of 50% or more. The entries come from a sample that favours strong results as a whole.",
  "data": [
    {"target": "Polyketide synthase Pks13 (Mycobacterium tuberculosis (strain ATCC 25618 / H37Rv)) (UniProt I6X8D2)", "sequence (I6X8D2 whole entry)": "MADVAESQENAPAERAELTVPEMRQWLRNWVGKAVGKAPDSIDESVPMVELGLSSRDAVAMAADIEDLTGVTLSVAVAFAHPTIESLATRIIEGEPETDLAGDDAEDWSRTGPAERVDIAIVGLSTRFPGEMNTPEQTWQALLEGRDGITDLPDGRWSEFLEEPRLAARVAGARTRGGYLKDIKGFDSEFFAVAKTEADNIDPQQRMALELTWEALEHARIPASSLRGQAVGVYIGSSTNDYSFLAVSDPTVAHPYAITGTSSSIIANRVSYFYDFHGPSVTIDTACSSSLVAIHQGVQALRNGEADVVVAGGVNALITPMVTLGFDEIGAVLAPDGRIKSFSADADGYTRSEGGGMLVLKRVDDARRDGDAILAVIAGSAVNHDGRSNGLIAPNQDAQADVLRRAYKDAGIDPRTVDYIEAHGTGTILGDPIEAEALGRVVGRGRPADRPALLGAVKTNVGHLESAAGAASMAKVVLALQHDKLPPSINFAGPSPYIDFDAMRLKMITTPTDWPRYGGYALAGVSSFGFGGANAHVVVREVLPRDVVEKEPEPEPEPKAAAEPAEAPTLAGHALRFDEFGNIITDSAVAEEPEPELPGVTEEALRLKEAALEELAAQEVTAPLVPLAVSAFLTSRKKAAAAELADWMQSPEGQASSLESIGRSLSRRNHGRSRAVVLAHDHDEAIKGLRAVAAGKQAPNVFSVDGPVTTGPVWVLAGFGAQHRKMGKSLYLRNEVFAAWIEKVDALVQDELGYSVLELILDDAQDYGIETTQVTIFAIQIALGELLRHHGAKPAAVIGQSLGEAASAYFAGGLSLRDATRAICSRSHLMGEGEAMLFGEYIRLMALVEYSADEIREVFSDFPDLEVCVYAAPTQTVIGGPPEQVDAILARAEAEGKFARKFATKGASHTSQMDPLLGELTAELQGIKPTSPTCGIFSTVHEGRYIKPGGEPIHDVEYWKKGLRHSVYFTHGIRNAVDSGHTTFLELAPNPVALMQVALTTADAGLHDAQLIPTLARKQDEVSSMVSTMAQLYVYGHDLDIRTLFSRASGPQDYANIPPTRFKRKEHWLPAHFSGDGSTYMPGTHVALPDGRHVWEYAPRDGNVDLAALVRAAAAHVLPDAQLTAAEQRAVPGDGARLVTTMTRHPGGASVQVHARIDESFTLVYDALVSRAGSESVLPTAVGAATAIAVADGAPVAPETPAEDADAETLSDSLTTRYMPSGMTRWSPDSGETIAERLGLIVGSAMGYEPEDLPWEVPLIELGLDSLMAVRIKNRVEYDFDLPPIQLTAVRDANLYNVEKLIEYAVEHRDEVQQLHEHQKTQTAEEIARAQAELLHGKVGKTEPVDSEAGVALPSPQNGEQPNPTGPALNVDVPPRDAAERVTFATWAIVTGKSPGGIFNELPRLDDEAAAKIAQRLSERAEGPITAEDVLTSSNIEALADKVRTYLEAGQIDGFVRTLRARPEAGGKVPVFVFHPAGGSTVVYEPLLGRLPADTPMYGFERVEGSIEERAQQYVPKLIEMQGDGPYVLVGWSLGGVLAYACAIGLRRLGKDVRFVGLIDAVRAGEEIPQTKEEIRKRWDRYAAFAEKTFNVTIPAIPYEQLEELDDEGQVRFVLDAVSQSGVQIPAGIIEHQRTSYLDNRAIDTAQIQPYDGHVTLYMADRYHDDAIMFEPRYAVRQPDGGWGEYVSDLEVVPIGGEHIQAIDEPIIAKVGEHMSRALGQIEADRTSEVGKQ", "experiment": "Mycobacterium tuberculosis Polyketide synthase 13 Thioesterase (PKS13)", "format": "functional", "parameters": "scale not given: in the data most compounds retested in dose-response had high values", "settings": "30 µM", "units": {"Percent Effect": "%"}, "values": [
      {"smiles": "O=C(C1CC1)N1CCN2C[C@@H](CO)[C@H](c3ccccc3)[C@H]2C1", "Percent Effect": 2.09},
      {"smiles": "Cc1noc(C)c1CCC(=O)NCC1(O)CCN(c2ccccn2)C1", "note": "(configuration not stated)", "Percent Effect": 1.81},
      {"smiles": "NC(=O)C1CCCN1C(=O)c1cc(C2CC2)nc2ccc(F)cc12", "note": "(configuration not stated)", "Percent Effect": -9.51},
      {"smiles": "CCc1nc2n(n1)CC(NCc1cnc(-c3ccccc3)nc1)CC2", "note": "(configuration not stated)", "Percent Effect": -15},
      {"smiles": "CC(C)CN1CCS(=O)(=O)[C@@H]2CCN(S(=O)(=O)N(C)C)CC[C@@H]21", "Percent Effect": -30.1},
      {"smiles": "Cc1nc(CO[C@H]2CN(Cc3ccccn3)[C@@H]3CCCO[C@H]23)cs1", "Percent Effect": 1.71},
      {"smiles": "CCN(CC)C(=O)c1ccc(CNc2cncc(-n3cccn3)n2)cc1", "Percent Effect": -7.79},
      {"smiles": "CN(C)C(=O)c1nc(-c2ccc(S(C)(=O)=O)cc2)c2cnccn12", "Percent Effect": 9.33},
      {"smiles": "CCOCCN1CCN([C@@H]2c3ccccc3C3(CCNCC3)[C@H]2O)CC1", "Percent Effect": 82.6},
      {"smiles": "CN(C(=O)c1ccc(-n2ncc(C#N)c2N)cc1)C1CCCC1", "Percent Effect": -1.63},
      {"smiles": "COCCNC(=O)c1cn(C(C)(C)C)c2ncccc12", "Percent Effect": -9.36},
      {"smiles": "CC1(NC(=O)Cc2csc(C(C)(C)C)n2)CCS(=O)(=O)C1", "note": "(configuration not stated)", "Percent Effect": -0.313},
      {"smiles": "CNC(=O)[C@H]1C[C@@H]2CN(S(=O)(=O)c3ccc(OC)cc3)C[C@@H]2N1C", "Percent Effect": -0.271},
      {"smiles": "CC(=O)N1N=C(c2ccco2)OC1C(=O)NCCc1ccc(O)cc1", "note": "(configuration not stated)", "Percent Effect": 8.81},
      {"smiles": "C/C(NC(=O)c1ccccn1)=C1\\C(=O)C[C@@H]2[C@H]1C2(C)C", "Percent Effect": 37.5},
      {"smiles": "CC(C)N1[C@H](Cn2cncn2)C[C@@H]2CN(Cc3cccs3)CC[C@@H]21", "Percent Effect": 2.62},
      {"smiles": "c1csc(-c2noc(CCCN3CCCC3Cn3cncn3)n2)c1", "note": "(configuration not stated)", "Percent Effect": 111},
      {"smiles": "Cn1cnc2c1C(COCC1CCOCC1)CN(Cc1ccccn1)C2", "note": "(configuration not stated)", "Percent Effect": -19.7},
      {"smiles": "COCCN1C(=O)C[C@@H]2[C@H]1CCN2C(=O)c1ccc[nH]1", "Percent Effect": -9.69},
      {"smiles": "CNC(=O)N1CCc2cc(C(=O)NCC3CC3)c(NC(C)C)nc2CC1", "Percent Effect": 51.5},
      {"smiles": "COc1cccc(-c2cccc(CN3C[C@@H]4CC[C@H](C3)N(C)C4=O)c2)c1", "Percent Effect": 6.34},
      {"smiles": "CC1CCN(S(=O)(=O)c2cccn(CC(=O)NC(C)(C)C)c2=O)CC1", "Percent Effect": -9.8},
      {"smiles": "O=C(c1cccc(F)c1)N1CC[C@H]2[C@H]1CCN2CC1CCOCC1", "Percent Effect": -17.7},
      {"smiles": "N#Cc1cccnc1N1CCCC(CO)(CCOc2ccccc2)C1", "note": "(configuration not stated)", "Percent Effect": -13.7},
      {"smiles": "Cn1ccc(C(=O)NCc2cccc(Cn3ccnc3)c2)cc1=O", "Percent Effect": -52},
      {"smiles": "Cc1cccc(N2CC[C@@H]3CN(C(=O)c4ccco4)CCO[C@@H]3C2)n1", "Percent Effect": -34.3},
      {"smiles": "CN1CCCC[C@@H]2[C@H]1[C@@H](c1ccccc1)CCN2C(=O)c1cccnc1", "Percent Effect": 9.14},
      {"smiles": "Cc1nc([C@@H]2C[C@@H]3CCN(Cc4cnn(C)c4)C[C@H]3O2)sc1C", "Percent Effect": -30.4},
      {"smiles": "c1ccc(CN2CCN3C[C@H](Oc4cccnc4)C[C@H]3C2)nc1", "Percent Effect": -35.4},
      {"smiles": "CN(C)CCN1CCC(CNCc2c[nH]nc2C(C)(C)C)CC1", "Percent Effect": -14.5},
      {"smiles": "Cc1ccnc(OC[C@]23COC[C@H]2CN(C(=O)c2ncccn2)C3)n1", "Percent Effect": 64},
      {"smiles": "CC(NC(=O)COCC(F)(F)F)c1nnc2n1CCCCC2", "note": "(configuration not stated)", "Percent Effect": -15.5},
      {"smiles": "Cc1cc(CN2C[C@H]3CCC[C@@]3(COCc3csc(C)n3)C2)no1", "Percent Effect": -42.7},
      {"smiles": "c1ccc2c(c1)CCN(c1ncnc3sc4c(c13)CCNC4)C2", "Percent Effect": -23.8},
      {"smiles": "Cc1c(C(=O)NCCCC(N)=O)sc2ccc(F)cc12", "Percent Effect": 0.295},
      {"smiles": "CN(C)c1ncnc2c1CCN(C(=O)c1cccnc1)CC2", "Percent Effect": 61.9},
      {"smiles": "CCS(=O)(=O)N1C[C@H]2CN(Cc3ccc(OC)cc3)C(=O)[C@H]2C1", "Percent Effect": -7.48},
      {"smiles": "CC1CN(C(=O)c2cc(=O)[nH]c3ccc(F)cc23)CCO1", "note": "(configuration not stated)", "Percent Effect": 6.5},
      {"smiles": "CCN1C(=O)C[C@@H]2[C@@H]1CCN2S(=O)(=O)c1ccc(OC)cc1", "Percent Effect": -42.1},
      {"smiles": "CC(NC(=O)Nc1cccnc1N1CCCC1)c1nncn1C", "note": "(configuration not stated)", "Percent Effect": 56},
      {"smiles": "O=C(c1cc(-c2ccco2)nc2c(Cl)cccc12)N1CCS(=O)(=O)CC1", "Percent Effect": -5.09},
      {"smiles": "CCS(=O)(=O)N1CC[C@H]2OCC[C@@]2(c2nnc(C)o2)C1", "Percent Effect": -32.8},
      {"smiles": "CCCOC(C)Cn1ccc2[nH]c(=O)c(C#N)cc2c1=O", "note": "(configuration not stated)", "Percent Effect": 89.3},
      {"smiles": "Cc1ccoc1C(=O)N1CC[C@@H]2CN(C3CCOCC3)CCO[C@@H]2C1", "Percent Effect": -13.2},
      {"smiles": "CNC(=O)CN1CCO[C@H]2CN(C(=O)C3CC3)C[C@H]21", "Percent Effect": -29},
      {"smiles": "Cn1cc(NC(=O)c2cc[nH]n2)cc(Cl)c1=O", "Percent Effect": 70.5},
      {"smiles": "c1csc(-c2noc(CCCN3CCCC3Cn3cccn3)n2)c1", "note": "(configuration not stated)", "Percent Effect": -2.79},
      {"smiles": "Cc1ncc(CNCC(C)O)c2cc(C(=O)c3ccc(Br)cc3)oc12", "note": "(configuration not stated)", "Percent Effect": 53.8},
      {"smiles": "CN1C(=O)C[C@@H]2[C@@H]1CCN2C(=O)c1ccc[nH]1", "Percent Effect": -5.06},
      {"smiles": "COC(=O)C(C)(C)NC(=O)c1cc2sc(N(C)C)nc2s1", "Percent Effect": 52.3},
      {"smiles": "CCS(=O)(=O)N1CCc2cc(C(=O)NC)c(NCC(C)C)nc2CC1", "Percent Effect": -68.6},
      {"smiles": "O=C(c1cn2ccsc2n1)N1CCN(CC2CC2)[C@@H]2CS(=O)(=O)C[C@@H]21", "Percent Effect": -4.84},
      {"smiles": "Cc1ccc(N2CC[C@H]3O[C@@H](C(=O)N4CCCCO4)CC[C@H]32)nn1", "Percent Effect": 14.6},
      {"smiles": "COc1ccc(CN2C[C@H](OCC3CCOCC3)[C@H]3COC[C@H]32)cc1", "Percent Effect": -3.35},
      {"smiles": "COc1ncc(-c2cc(-c3ccn(C)c3)nc(N)c2C#N)cn1", "Percent Effect": 9.8},
      {"smiles": "C1CCN(CCO[C@@H]2CC[C@H]3[C@H]2OCCN3CC2CCOCC2)C1", "Percent Effect": -4.73},
      {"smiles": "CN(C)C(=O)[C@H]1C[C@@H]2CCN(C3CCOCC3)C[C@H]2O1", "Percent Effect": -11.1},
      {"smiles": "CC(C)N1CCCC(C(=O)N2CCN(c3nsc4ccccc34)CC2)C1", "note": "(configuration not stated)", "Percent Effect": -2.9},
      {"smiles": "CCS(=O)(=O)N1CCc2cc(C(=O)NC)c(NCC3CC3)nc2CC1", "Percent Effect": 23.6},
      {"smiles": "CCc1noc(Cn2c(=O)c3c(C(F)(F)F)cc(C)nc3n2C)n1", "Percent Effect": 64.5},
      {"smiles": "CC(C)(C)C(=O)N1CCCN(c2ncnc3nc(N)ccc23)CC1", "Percent Effect": 18.3},
      {"smiles": "COCC(=O)N1CCc2cccc(S(=O)(=O)N3CCOCC3)c2C1", "Percent Effect": -3.94},
      {"smiles": "N#Cc1c(N2CCCN(C3CCOCC3)CC2)nc2ccccn12", "Percent Effect": 95.8},
      {"smiles": "CO[C@@H]1CC[C@H]2[C@H]1OCCN2CC1CC1", "Percent Effect": -4.52},
      {"smiles": "O=C1O[C@@H]2CN(C3CCOCC3)C[C@@H]2N1CCCc1ccc(F)cc1", "Percent Effect": 1.75},
      {"smiles": "O=C([C@H]1CC[C@@H]2[C@@H](CCN2C2CCOCC2)O1)N1CCOCC1", "Percent Effect": 5.19},
      {"smiles": "CC(C)CN1CC[C@@H]2[C@@H]1CCN2C(=O)N(C)C", "Percent Effect": -18.3}
    ]}
  ]
}
